What was measured:
Experiment in all cases: DAPPL (digital affinity profiling via proximity ligation, sequencing); 10 mM Tris-HCl pH 7.5, 50 mM NaCl, 1 mM DTT, 4% glycerol, room temperature, 30 min; GST-TFs on glutathione beads, 16-mer random dsDNA library, 0.1% formaldehyde crosslink after washing; high values mean tight binding
[1] = target: T1, FLI1 (Homo sapiens, UniProt Q01543 1-452); settings: protein: recombinant; tags: N-terminal GST; dsDNA, one strand shown
T1 sequence: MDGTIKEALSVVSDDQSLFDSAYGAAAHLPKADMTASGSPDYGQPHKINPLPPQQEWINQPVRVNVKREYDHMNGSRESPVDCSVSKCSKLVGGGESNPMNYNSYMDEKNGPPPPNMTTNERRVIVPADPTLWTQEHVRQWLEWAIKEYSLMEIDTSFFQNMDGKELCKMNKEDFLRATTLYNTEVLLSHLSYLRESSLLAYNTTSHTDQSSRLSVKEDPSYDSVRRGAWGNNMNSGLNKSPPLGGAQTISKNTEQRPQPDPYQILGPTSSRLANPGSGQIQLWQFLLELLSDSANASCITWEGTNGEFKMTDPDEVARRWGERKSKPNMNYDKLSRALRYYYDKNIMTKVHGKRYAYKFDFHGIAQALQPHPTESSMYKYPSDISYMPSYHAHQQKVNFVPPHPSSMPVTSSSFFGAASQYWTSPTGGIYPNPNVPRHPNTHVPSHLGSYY
How it was run: (§1)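 Sequencing on an Illumina NextSeq500 followed washing, crosslinking with 0.1% formaldehyde, proximity ligation (BsaI/T4 ligase, 1 h, 37 °C) and PCR amplification of pools that had been incubated for 30 min at room temperature with 200 nmole of a random double-stranded 16-mer DNA library in Tris/NaCl/DTT/glycerol buffer. Each pool held DNA-barcoded human transcription factors, expressed in yeast as GST fusions and captured on glutathione beads, plus a tag-only sample. Binding signal is a hexamer's read frequency for a factor divided by its frequency in the tag-only sample.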

[2] = target: T2, ELK1 (Homo sapiens, UniProt P19419 1-428); settings: protein: recombinant; tags: N-terminal GST; dsDNA, one strand shown
T2 sequence: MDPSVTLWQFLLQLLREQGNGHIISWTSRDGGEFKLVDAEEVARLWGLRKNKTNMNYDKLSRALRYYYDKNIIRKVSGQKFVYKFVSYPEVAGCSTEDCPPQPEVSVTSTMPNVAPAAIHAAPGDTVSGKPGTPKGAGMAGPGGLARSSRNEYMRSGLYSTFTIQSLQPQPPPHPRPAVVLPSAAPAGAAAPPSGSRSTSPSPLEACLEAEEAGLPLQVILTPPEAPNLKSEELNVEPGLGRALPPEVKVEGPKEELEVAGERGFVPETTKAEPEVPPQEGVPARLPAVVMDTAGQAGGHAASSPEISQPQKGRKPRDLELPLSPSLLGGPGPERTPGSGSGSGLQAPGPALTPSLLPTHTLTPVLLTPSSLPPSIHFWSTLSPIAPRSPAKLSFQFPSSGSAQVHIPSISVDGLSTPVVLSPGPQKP
How it was run: as §1

[3] = target: T3, GABPA (Homo sapiens, UniProt Q06546 1-454); settings: protein: recombinant; tags: N-terminal GST; dsDNA, one strand shown
T3 sequence: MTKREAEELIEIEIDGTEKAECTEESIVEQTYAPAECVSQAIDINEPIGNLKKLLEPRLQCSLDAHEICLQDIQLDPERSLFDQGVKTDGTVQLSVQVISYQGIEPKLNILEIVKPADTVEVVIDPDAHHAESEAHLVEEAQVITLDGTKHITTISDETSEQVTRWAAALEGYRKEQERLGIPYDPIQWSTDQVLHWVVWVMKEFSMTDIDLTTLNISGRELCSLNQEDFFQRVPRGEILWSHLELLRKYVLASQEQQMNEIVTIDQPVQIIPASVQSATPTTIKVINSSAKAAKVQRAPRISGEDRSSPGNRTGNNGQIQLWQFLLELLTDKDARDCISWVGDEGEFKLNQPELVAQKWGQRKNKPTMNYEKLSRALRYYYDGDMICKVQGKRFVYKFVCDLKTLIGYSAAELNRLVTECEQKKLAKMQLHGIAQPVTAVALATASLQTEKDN
How it was run: as §1

[4] = target: T4, ERG (Homo sapiens, UniProt P11308 1-479); settings: protein: recombinant; tags: N-terminal GST; dsDNA, one strand shown
T4 sequence: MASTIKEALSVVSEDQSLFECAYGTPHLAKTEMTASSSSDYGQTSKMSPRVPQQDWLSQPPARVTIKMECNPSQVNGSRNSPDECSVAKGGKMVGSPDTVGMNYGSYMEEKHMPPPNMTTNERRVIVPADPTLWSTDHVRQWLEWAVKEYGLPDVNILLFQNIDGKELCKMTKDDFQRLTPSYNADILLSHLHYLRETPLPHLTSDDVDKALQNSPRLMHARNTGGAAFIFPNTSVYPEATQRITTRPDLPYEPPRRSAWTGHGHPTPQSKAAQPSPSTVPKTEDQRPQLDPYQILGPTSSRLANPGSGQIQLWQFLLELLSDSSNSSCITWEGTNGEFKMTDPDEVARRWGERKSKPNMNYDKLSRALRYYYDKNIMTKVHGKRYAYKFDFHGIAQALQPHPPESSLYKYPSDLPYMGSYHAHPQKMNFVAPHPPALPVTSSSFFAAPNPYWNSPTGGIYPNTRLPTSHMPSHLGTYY
How it was run: as §1

[5] = target: ELF1 (Homo sapiens, UniProt P32519 1-619); settings: protein: recombinant; tags: N-terminal GST; dsDNA, one strand shown
Sequence of ELF1 (P32519 whole entry): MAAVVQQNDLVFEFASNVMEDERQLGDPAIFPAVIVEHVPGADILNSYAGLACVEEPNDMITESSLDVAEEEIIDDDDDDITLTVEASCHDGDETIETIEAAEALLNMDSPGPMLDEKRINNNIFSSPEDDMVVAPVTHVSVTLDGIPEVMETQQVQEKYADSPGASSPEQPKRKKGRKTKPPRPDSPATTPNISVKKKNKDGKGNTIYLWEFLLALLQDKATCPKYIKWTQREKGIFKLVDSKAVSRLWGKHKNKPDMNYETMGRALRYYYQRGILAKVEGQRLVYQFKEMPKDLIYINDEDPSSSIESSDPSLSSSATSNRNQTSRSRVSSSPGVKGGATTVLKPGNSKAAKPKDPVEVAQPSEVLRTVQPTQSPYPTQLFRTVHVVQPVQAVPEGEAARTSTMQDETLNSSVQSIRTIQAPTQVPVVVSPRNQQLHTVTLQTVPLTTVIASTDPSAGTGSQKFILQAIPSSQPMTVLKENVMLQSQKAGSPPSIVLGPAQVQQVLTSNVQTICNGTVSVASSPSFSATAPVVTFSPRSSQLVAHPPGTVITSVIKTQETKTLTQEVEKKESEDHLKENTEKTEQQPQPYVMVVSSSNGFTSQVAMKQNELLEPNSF
How it was run: as §1

[6] = target: T5, EHF (Homo sapiens, UniProt Q9NZC4 1-300); settings: protein: recombinant; tags: N-terminal GST; dsDNA, one strand shown
T5 sequence: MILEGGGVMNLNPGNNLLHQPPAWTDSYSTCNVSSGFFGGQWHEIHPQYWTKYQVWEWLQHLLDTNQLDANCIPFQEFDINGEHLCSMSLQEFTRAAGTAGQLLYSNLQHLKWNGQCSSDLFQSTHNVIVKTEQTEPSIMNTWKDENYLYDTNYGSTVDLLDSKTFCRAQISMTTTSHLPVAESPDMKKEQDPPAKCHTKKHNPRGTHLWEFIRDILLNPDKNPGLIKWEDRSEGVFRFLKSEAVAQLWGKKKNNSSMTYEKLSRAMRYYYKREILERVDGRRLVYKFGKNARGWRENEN
How it was run: as §1

[7] = target: SPI1 (Homo sapiens, UniProt P17947 1-270); settings: protein: recombinant; tags: N-terminal GST; dsDNA, one strand shown
How it was run: as §1

[8] = target: SPIB (Homo sapiens, UniProt Q01892 1-262); settings: protein: recombinant; tags: N-terminal GST; dsDNA, one strand shown
Sequence of SPIB (Q01892 whole entry): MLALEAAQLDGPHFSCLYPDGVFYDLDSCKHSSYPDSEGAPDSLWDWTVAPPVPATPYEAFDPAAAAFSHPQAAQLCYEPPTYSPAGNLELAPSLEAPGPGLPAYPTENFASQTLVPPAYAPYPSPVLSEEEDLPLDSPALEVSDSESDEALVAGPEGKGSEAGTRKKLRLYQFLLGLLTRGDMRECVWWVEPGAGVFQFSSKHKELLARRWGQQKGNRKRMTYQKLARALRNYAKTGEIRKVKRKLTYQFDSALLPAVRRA
How it was run: as §1

[9] = target: T6, ELK3 (Homo sapiens, UniProt P41970 1-407); settings: protein: recombinant; tags: N-terminal GST; dsDNA, one strand shown
T6 sequence: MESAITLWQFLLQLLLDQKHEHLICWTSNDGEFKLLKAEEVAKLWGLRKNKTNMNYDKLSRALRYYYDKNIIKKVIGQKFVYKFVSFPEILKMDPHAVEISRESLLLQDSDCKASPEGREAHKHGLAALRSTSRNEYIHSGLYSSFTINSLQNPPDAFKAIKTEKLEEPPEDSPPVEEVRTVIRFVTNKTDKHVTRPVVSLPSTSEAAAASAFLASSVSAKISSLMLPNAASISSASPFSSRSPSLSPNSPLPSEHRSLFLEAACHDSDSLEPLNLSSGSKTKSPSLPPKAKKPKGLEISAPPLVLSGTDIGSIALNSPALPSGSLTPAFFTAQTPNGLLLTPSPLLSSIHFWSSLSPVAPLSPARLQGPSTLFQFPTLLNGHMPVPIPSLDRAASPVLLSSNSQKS
How it was run: as §1

[10] = target: T7, FEV (Homo sapiens, UniProt Q99581 1-238); settings: protein: recombinant; tags: N-terminal GST; dsDNA, one strand shown
T7 sequence: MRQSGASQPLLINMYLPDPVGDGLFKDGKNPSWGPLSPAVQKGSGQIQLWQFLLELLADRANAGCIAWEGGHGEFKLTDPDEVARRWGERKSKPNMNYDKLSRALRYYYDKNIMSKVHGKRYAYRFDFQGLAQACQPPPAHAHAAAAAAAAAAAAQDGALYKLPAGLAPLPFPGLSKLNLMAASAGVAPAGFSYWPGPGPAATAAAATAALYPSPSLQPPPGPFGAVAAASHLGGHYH
How it was run: as §1

[11] = target: ETV5 (Homo sapiens, UniProt P41161 1-510); settings: protein: recombinant; tags: N-terminal GST; dsDNA, one strand shown
Sequence of ETV5 (P41161 whole entry): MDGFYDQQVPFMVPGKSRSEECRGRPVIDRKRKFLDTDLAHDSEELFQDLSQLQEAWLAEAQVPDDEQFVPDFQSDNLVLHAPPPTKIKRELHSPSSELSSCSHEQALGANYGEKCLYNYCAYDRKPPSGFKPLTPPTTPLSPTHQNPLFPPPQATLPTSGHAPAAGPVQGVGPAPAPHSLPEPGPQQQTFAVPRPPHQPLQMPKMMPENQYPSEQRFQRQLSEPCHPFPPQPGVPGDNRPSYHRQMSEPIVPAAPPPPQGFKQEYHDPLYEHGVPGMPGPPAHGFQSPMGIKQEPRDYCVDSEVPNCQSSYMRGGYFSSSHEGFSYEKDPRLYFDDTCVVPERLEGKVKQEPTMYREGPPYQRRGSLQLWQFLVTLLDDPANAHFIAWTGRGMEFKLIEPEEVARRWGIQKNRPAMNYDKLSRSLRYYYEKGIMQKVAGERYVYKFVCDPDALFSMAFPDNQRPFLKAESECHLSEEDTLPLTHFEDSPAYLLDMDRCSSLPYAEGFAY
How it was run: as §1

[12] = target: HSF1 (Homo sapiens, UniProt Q00613 1-529); settings: protein: recombinant; tags: N-terminal GST; chain copies: 3; dsDNA, one strand shown
Sequence of HSF1 (Q00613 whole entry): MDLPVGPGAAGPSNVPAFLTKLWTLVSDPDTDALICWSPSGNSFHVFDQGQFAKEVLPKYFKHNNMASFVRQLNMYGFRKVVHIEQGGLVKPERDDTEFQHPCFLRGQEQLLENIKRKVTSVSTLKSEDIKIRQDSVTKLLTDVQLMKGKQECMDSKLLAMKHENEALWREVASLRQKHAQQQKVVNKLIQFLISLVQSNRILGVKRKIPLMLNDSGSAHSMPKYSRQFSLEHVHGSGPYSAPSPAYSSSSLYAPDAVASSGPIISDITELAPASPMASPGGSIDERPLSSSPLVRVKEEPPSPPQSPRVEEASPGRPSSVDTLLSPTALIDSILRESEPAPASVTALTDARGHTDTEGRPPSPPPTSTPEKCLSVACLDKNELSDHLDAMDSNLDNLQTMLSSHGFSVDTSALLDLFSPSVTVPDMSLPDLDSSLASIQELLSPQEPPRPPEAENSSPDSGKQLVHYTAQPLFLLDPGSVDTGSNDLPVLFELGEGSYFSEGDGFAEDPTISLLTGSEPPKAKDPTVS
How it was run: as §1

[13] = target: T8, SPIC (Homo sapiens, UniProt Q8N5J4 1-248); settings: protein: recombinant; tags: N-terminal GST; dsDNA, one strand shown
T8 sequence: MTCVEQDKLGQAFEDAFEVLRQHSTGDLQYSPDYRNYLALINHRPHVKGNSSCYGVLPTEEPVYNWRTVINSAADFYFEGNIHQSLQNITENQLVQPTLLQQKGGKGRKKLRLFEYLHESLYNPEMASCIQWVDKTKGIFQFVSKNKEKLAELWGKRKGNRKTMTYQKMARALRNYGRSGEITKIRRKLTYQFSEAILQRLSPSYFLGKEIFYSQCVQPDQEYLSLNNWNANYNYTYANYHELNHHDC
How it was run: as §1

[14] = target: ELF4 (Homo sapiens, UniProt Q99607 1-663); settings: protein: recombinant; tags: N-terminal GST; dsDNA, one strand shown
Sequence of ELF4 (Q99607 whole entry): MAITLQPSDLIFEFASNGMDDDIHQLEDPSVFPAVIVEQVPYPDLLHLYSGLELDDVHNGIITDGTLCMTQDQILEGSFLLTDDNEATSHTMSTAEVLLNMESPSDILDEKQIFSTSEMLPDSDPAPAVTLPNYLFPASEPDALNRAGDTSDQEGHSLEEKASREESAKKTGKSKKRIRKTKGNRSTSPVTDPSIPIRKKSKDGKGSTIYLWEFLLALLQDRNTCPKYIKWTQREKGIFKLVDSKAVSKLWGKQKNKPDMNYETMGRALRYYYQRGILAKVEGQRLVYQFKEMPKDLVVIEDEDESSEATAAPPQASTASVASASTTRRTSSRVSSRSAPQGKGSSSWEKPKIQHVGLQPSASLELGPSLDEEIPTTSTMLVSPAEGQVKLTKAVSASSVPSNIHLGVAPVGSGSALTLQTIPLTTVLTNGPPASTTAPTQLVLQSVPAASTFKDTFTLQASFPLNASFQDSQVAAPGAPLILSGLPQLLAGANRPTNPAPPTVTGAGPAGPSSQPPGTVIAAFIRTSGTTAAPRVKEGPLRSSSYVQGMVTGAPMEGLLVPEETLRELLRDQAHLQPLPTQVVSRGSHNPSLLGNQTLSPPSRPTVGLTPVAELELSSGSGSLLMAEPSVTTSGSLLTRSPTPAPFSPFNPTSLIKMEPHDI
How it was run: as §1

[15] = target: T9, ELK4 (Homo sapiens, UniProt P28324-2 1-405); settings: protein: recombinant; tags: N-terminal GST; dsDNA, one strand shown
T9 sequence: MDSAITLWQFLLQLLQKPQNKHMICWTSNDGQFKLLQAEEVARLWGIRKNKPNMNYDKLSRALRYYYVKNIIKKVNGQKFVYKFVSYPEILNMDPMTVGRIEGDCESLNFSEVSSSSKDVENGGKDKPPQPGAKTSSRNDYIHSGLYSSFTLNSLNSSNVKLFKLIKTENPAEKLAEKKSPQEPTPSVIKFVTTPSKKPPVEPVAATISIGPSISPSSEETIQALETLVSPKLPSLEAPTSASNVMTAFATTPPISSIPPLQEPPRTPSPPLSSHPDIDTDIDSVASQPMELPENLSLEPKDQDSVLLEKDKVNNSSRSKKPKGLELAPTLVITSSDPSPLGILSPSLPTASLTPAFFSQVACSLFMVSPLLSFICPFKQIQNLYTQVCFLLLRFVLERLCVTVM
How it was run: as §1

[16] = target: T10, ETV2 (Homo sapiens, UniProt O00321 1-342); settings: protein: recombinant; tags: N-terminal GST; dsDNA, one strand shown
T10 sequence: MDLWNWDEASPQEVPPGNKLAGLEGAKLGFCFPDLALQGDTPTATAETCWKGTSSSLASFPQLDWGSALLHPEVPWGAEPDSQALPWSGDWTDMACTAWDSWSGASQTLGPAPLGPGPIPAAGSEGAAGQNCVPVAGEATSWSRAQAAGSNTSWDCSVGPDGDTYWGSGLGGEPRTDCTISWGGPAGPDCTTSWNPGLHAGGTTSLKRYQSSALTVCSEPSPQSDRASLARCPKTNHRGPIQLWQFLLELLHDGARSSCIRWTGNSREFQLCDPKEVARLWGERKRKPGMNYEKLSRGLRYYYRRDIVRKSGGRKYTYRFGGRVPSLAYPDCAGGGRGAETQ
How it was run: as §1

[17] = target: T11, ELF3 (Homo sapiens, UniProt P78545 1-371); settings: protein: recombinant; tags: N-terminal GST; dsDNA, one strand shown
T11 sequence: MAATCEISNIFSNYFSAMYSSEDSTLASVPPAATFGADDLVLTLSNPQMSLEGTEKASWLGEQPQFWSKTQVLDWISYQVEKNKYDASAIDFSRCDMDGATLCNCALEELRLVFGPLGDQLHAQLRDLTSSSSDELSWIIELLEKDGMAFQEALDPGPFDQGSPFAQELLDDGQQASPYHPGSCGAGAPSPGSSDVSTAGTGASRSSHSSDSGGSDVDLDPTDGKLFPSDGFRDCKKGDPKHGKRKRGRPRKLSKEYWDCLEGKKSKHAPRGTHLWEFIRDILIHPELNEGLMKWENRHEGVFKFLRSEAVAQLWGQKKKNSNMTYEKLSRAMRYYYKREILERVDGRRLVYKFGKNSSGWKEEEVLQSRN
How it was run: as §1

[18] = target: CRX (Homo sapiens, UniProt O43186 1-299); settings: protein: recombinant; tags: N-terminal GST; dsDNA, one strand shown
Sequence of CRX (O43186 whole entry): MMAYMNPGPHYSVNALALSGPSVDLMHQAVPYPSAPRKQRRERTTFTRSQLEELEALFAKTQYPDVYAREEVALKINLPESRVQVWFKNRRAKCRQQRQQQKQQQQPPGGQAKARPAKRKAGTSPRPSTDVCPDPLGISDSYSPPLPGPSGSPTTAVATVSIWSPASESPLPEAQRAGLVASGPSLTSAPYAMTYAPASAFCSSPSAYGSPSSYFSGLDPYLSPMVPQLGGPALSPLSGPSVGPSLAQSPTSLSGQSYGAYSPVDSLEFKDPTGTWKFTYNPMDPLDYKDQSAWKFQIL
How it was run: as §1

[19] = target: ETV1 (Homo sapiens, UniProt P50549 1-477); settings: protein: recombinant; tags: N-terminal GST; dsDNA, one strand shown
Sequence of ETV1 (P50549 whole entry): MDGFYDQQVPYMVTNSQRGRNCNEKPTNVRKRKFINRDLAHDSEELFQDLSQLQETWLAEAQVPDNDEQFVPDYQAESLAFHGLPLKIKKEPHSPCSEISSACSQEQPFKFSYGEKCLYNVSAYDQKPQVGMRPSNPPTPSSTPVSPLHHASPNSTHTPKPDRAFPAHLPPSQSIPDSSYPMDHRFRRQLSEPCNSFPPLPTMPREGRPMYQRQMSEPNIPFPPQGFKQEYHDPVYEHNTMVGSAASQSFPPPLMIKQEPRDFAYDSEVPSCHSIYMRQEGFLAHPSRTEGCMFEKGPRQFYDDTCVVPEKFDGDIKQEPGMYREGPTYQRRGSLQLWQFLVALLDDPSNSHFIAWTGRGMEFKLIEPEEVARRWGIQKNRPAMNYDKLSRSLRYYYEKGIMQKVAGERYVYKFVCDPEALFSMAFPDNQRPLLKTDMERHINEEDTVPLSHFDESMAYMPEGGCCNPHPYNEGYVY
How it was run: as §1

CTCACA
binding signal [1]: 1.29 fold enrichment (6-mer frequency, TF over GST control)
binding signal [2]: 1.3 fold enrichment (6-mer frequency, TF over GST control)
binding signal [3]: 1.38 fold enrichment (6-mer frequency, TF over GST control)
binding signal [4]: 1.34 fold enrichment (6-mer frequency, TF over GST control)
binding signal [5]: 1.35 fold enrichment (6-mer frequency, TF over GST control)
binding signal [6]: 1.42 fold enrichment (6-mer frequency, TF over GST control)
binding signal [7]: 1.27 fold enrichment (6-mer frequency, TF over GST control)
binding signal [8]: 1.38 fold enrichment (6-mer frequency, TF over GST control)
binding signal [9]: 1.41 fold enrichment (6-mer frequency, TF over GST control)
binding signal [10]: 1.44 fold enrichment (6-mer frequency, TF over GST control)
binding signal [11]: 1.31 fold enrichment (6-mer frequency, TF over GST control)
binding signal [12]: 1.08 fold enrichment (6-mer frequency, TF over GST control)
binding signal [13]: 1.23 fold enrichment (6-mer frequency, TF over GST control)
binding signal [14]: 1.32 fold enrichment (6-mer frequency, TF over GST control)
binding signal [15]: 1.34 fold enrichment (6-mer frequency, TF over GST control)
binding signal [16]: 1.35 fold enrichment (6-mer frequency, TF over GST control)
binding signal [17]: 1.3 fold enrichment (6-mer frequency, TF over GST control)
binding signal [18]: 1.12 fold enrichment (6-mer frequency, TF over GST control)
binding signal [19]: 1.2 fold enrichment (6-mer frequency, TF over GST control)
